# Source: PubChem BioAssay (NCATS)
# “And” between values parts separate entries of the source, which are not always exact repeats. Equal entries are not always repeated. Inconclusive results are not listed. A call without a number means that no potency is given here. The source made the active and inactive calls. Calls follow the shape of the dose curve; as a rule, active = well fitted curve in the direction sought with a large enough effect; inconclusive = small, poorly fitted or top-dose-only effect, or another doubt; inactive = no such curve, though single readings can be large; an effect the other way counts as inactive or inconclusive.
# Target: Cytochrome P450 3A4 (Homo sapiens) (UniProt P08684)
# Sequence (P08684 whole entry, looked up): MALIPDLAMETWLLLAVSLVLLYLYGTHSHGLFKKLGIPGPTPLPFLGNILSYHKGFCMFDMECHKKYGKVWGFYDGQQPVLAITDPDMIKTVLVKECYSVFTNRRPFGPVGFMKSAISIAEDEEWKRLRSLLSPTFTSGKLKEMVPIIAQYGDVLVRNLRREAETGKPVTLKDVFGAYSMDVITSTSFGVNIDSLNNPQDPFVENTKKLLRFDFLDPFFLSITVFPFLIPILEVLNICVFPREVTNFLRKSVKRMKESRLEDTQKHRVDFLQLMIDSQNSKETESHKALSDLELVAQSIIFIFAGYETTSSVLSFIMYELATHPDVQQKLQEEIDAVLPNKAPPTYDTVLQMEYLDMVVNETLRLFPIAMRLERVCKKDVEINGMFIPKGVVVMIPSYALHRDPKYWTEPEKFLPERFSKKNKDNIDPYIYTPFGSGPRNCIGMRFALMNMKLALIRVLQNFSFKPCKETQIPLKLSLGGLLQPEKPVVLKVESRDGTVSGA
# Assay: qHTS Assay for Inhibitors and Substrates of Cytochrome P450 3A4 (AID 884); also: nearly all actives have a fitted effect of over 50% in size
# Details: recombinant CYP3A4, Luciferin-PPXE luminescence; series mostly up to 57.1 µM
# How it was run: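 20 nM human CYP3A4 with 25 uM Luciferin-PPXE (at KM) in 200 mM KPO4, preincubated 10 min with compound; NADPH regeneration started a 60 min RT reaction. Luciferin detected by luminescence, normalized to 57 uM ketoconazole as full inhibition.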
# Potency is read from the fitted curve at half-maximal effect.
row,Compound,Potency
1,Cc1cccc(C)c1NC(=O)CN1CCN(CCCC(c2ccc(F)cc2)c2ccc(F)cc2)CC1,inactive
2,CN1CCC(=C2c3ccccc3Sc3ccccc32)CC1,inactive
3,Oc1ccc(Cl)c2cccnc12,inactive
4,CC(C)(C(=O)c1cccnc1)c1cccnc1,1.26 µM (active)
5,CCOC(=O)n1ccn(C)c1=S,inactive
6,CC(=O)Nc1c(I)cc(I)c(C(=O)O)c1I,inactive
7,CCn1cc(C(=O)O)c(=O)c2cnc(N3CCCC3)nc21,inactive
8,Oc1c(I)cc(I)c2cccnc12,inactive
9,OCc1ccccc1O,inactive
10,COc1ccc(C2C(=O)c3ccccc3C2=O)cc1,inactive
11,O=C(CCCN1CCC(O)(c2ccc(Br)cc2)CC1)c1ccc(F)cc1,inactive
12,Cc1ccc(C(=O)C(C)CN2CCCCC2)cc1 (stereo unspecified),inactive
13,Cc1c(C(N)=O)cc([N+](=O)[O-])cc1[N+](=O)[O-],inactive
14,CCN(CCCc1ccccc1)CCCc1ccccc1,inactive
15,COc1cc(OC)cc(OC)c1,inactive
16,Nc1nc2ncc(CNc3ccc(C(=O)N[C@@H](CCC(=O)O)C(=O)O)cc3)nc2c(=O)[nH]1,inactive
17,CCCCOc1cc(C(=O)NCCN(CC)CC)c2ccccc2n1,inactive

# Target: Cytochrome P450 3A4 (Homo sapiens) (UniProt P08684)
# Assay: qHTS Assay for Activators of Cytochrome P450 3A4 (AID 885); also: nearly all actives have a fitted effect of over 65% in size
# Details: recombinant CYP3A4, Luciferin-PPXE luminescence, 60 min; series mostly up to 57.1 µM
# How it was run: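 Quantitative HTS format: compounds preincubated with 20nM human CYP3A4 and Luciferin-PPXE substrate at KM, reaction started by NADPH regeneration, stopped after 60 min, luciferase luminescence read 20 min later.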
row,Compound,Potency
1,CN(C(=O)CN(CCO)CC(=O)N(C)C(C)(C)Cc1ccccc1)C(C)(C)Cc1ccccc1,inactive
2,O=C(OCC(O)CO)c1ccccc1Nc1ccnc2cc(Cl)ccc12 (stereo unspecified),inactive
3,CC(C)(C(=O)c1cccnc1)c1cccnc1,inactive
4,CC(Cc1cccc(C(F)(F)F)c1)NCCOC(=O)c1ccccc1 (stereo unspecified),inactive
5,O=C1c2ccccc2C(=O)C1c1ccccc1,inactive
6,CN(C)CC/C=C1\c2ccccc2Sc2ccc(Cl)cc21,inactive
7,CCCCc1nc(Cl)c(CO)n1Cc1ccc(-c2ccccc2-c2nn[nH]n2)cc1,inactive
8,COc1c2occc2c(OC)c2c(=O)cc(C)oc12,inactive
9,O=C(CCCN1CCC(O)(c2ccc(Br)cc2)CC1)c1ccc(F)cc1,10 µM (active)
10,CNCC[C@@H](Oc1ccccc1C)c1ccccc1,inactive
11,O=C(COc1ccc(Cl)cc1)N1CCN(Cc2ccc3c(c2)OCO3)CC1,inactive

# Target: Cytochrome P450 2D6 (Homo sapiens) (UniProt P10635)
# Sequence (P10635 whole entry, looked up): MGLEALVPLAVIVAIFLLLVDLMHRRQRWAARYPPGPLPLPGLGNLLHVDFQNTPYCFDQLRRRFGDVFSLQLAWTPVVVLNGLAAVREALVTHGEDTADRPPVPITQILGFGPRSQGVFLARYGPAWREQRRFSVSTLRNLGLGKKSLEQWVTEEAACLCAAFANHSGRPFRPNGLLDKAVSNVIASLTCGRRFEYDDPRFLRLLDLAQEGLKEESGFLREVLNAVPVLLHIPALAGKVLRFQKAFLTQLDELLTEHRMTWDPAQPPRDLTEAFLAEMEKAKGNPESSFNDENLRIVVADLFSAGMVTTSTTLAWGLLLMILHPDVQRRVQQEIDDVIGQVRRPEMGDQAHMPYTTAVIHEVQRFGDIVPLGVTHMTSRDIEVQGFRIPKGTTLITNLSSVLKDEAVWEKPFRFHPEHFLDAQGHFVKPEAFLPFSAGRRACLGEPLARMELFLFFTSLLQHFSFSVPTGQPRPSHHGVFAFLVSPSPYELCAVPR
# Assay: qHTS Assay for Inhibitors and Substrates of Cytochrome P450 2D6 (AID 891); also: nearly all actives have a fitted effect of over 60% in size
# Details: recombinant CYP2D6, luciferin-ME EGE luminescence; series mostly up to 57.1 µM
# How it was run: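 Human CYP2D6 (5 nM) with 30 uM Luciferin-ME EGE (at Km) in 100 mM KPO4, compound preincubated 10 min, then NADPH regeneration system for 60 min at room temperature. Luciferin read by luminescence; normalized to 1.43 uM quinidine.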
row,Compound,Potency
1,Cc1cccc(C)c1NC(=O)CN1CCN(CCCC(c2ccc(F)cc2)c2ccc(F)cc2)CC1,5.01 µM (active)
2,CN(C(=O)CN(CCO)CC(=O)N(C)C(C)(C)Cc1ccccc1)C(C)(C)Cc1ccccc1,3.16 µM (active)
3,CN1CCC(=C2c3ccccc3Sc3ccccc32)CC1,3.98 µM (active)
4,CN(C)CC/C=C1\c2ccccc2Sc2ccc(Cl)cc21,2.51 µM (active)
5,OC(CCN1CCCCC1)(c1ccccc1)c1ccccc1,5.01 µM (active) and 1.26 µM (active)
6,CCN1CCC[C@H]1CNC(=O)c1c(OC)ccc(Br)c1OC,0.199 µM (active)
7,O=C(CCCN1CCC(O)(c2ccc(Br)cc2)CC1)c1ccc(F)cc1,3.98 µM (active)
8,O=C(COc1ccc(Cl)cc1)N1CCN(Cc2ccc3c(c2)OCO3)CC1,0.199 µM (active)
